Experimental findings from the supplement of paper PMC4206461 are described below.

Unmarked numbers belong to inactive results.

The experiment has as its system Pseudomonas aeruginosa PA14 dppBCDF deletion mutant. Put plainly: respiration area under curve with compound as sole nitrogen source, 24 h (OmniLog AUC (arbitrary units)); higher = more respiration / better utilisation as nitrogen source, active = 2000 or more; extreme values may be limits of the assay. As for the experimental part:
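Biolog Phenotype MicroArray plates PM6-PM8: each di/tripeptide is the sole nitrogen source. Tetrazolium reduction was read in the OmniLog every 15 min for 24 h at 37°C and summarised as area under the respiration curve (arbitrary units). Values below 2000 count as no respiration. Strain is the dipeptide ABC transporter deletion mutant.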
Regarding `CC(C)[C@H](NC(=O)[C@@H](N)Cc1ccccc1)C(=O)O` (plate: PM8), the “respiration area under curve” value is 3510 (active).

Take `N[C@@H](CC(=O)O)C(=O)N[C@@H](CCC(=O)O)C(=O)O` (plate: PM6): the “respiration area under curve” value is 0.

`NC(N)=NCCC[C@H](NC(=O)[C@@H](N)Cc1c[nH]c2ccccc12)C(=O)O` (plate: PM7): the “respiration area under curve” value is 11800 (active).

As to `CC(C)C[C@H](NC(=O)[C@@H]1CCCN1)C(=O)O` (plate: PM7), the “respiration area under curve” value is 626.

Turning to `N[C@@H](CCC(=O)O)C(=O)N[C@@H](CCC(=O)O)C(=O)O` (plate: PM6), the “respiration area under curve” value was 0.

`N[C@@H](CCC(=O)O)C(=O)N[C@@H](CC(=O)O)C(=O)O` (plate: PM6): the “respiration area under curve” value was 0.

For the compound `N[C@@H](Cc1ccc(O)cc1)C(=O)N[C@@H](Cc1c[nH]c2ccccc12)C(=O)O` (plate: PM7), the “respiration area under curve” value is 1770.

On to `CC[C@H](C)[C@H](NC(=O)[C@@H](N)C(C)C)C(=O)O` (plate: PM7), for which the “respiration area under curve” value is 842.

For the compound `N[C@@H](Cc1ccccc1)C(=O)NCC(=O)NCC(=O)O` (plate: PM8), the “respiration area under curve” value was 1300.

`CC(C)C[C@H](NC(=O)[C@@H](N)Cc1c[nH]c2ccccc12)C(=O)O` (plate: PM7): the “respiration area under curve” value was 1830.

Turning to `CC[C@H](C)[C@H](N)C(=O)N[C@@H](CCCN=C(N)N)C(=O)O` (plate: PM6), the “respiration area under curve” value was 8420 (active).

As for `CC[C@H](C)[C@H](NC(=O)CNC(=O)CN)C(=O)O` (plate: PM8), the “respiration area under curve” value is 1.

For the compound `CC[C@H](C)[C@H](N)C(=O)N[C@@H](Cc1c[nH]c2ccccc12)C(=O)O` (plate: PM6), the “respiration area under curve” value was 76.8.

With `CC(C)C[C@H](N)C(=O)NCC(=O)NCC(=O)O` (plate: PM8), the “respiration area under curve” value is 5290 (active).

As for `N[C@@H](CO)C(=O)N[C@@H](CC(=O)O)C(=O)O` (plate: PM8), the “respiration area under curve” value was 0.

As to `C[C@@H](O)[C@H](N)C(=O)N[C@@H](CCCN=C(N)N)C(=O)O` (plate: PM7), the “respiration area under curve” value is 13800 (active).

As to `NCC(=O)NCC(=O)N[C@@H](Cc1ccccc1)C(=O)O` (plate: PM8), the “respiration area under curve” value was 0.

Consider `NCC(=O)NCC(=O)O` (plate: PM6), for which the “respiration area under curve” value is 98.5.

Take `NCC(=O)N[C@@H](CC(=O)O)C(=O)O` (plate: PM8): the “respiration area under curve” value is 6.75.

With `CC[C@H](C)[C@H](N)C(=O)N[C@@H](CCSC)C(=O)O` (plate: PM6), the “respiration area under curve” value is 0.

As for `N[C@@H](Cc1ccccc1)C(=O)N[C@@H](Cc1c[nH]c2ccccc12)C(=O)O` (plate: PM7), the “respiration area under curve” value is 85.

`NC(=O)CC[C@H](NC(=O)[C@@H]1CCCN1)C(=O)O` (plate: PM7): the “respiration area under curve” value is 1860.

`CC(C)[C@H](NC(=O)[C@@H](N)Cc1ccc(O)cc1)C(=O)O` (plate: PM8): the “respiration area under curve” value was 5040 (active).

In the case of `NCC(=O)N[C@@H](Cc1ccc(O)cc1)C(=O)O` (plate: PM6), the “respiration area under curve” value was 216.

Regarding `O=C(O)[C@H](Cc1ccc(O)cc1)NC(=O)[C@@H]1CCCN1` (plate: PM7), the “respiration area under curve” value is 8430 (active).

Turning to `NC(=O)CC[C@H](N)C(=O)N[C@@H](CCC(=O)O)C(=O)O` (plate: PM8), the “respiration area under curve” value was 3750 (active).

`C[C@H](N)C(=O)N[C@@H](CC(N)=O)C(=O)O` (plate: PM6): the “respiration area under curve” value was 6980 (active).

In the case of `N[C@@H](CO)C(=O)N[C@@H](CO)C(=O)O` (plate: PM7), the “respiration area under curve” value is 988.

`CC[C@H](C)[C@H](N)C(=O)N[C@H](C(=O)O)[C@@H](C)CC` (plate: PM6): the “respiration area under curve” value is 0.

Turning to `CCC(C)C(N)C(=O)NC(CC(N)=O)C(=O)O` (stereo not given) (plate: PM8), the “respiration area under curve” value was 488.

As to `C[C@@H](O)[C@H](NC(=O)CN)C(=O)O` (plate: PM6), the “respiration area under curve” value was 15.8.

As for `CC(C)[C@H](N)C(=O)N[C@@H](CCCN=C(N)N)C(=O)O` (plate: PM7), the “respiration area under curve” value is 11700 (active).

For `CC(C)[C@H](N)C(=O)NCC(=O)O` (plate: PM7), the “respiration area under curve” value was 47.8.

Take `CC(C)[C@H](N)C(=O)N[C@@H](Cc1ccc(O)cc1)C(=O)O` (plate: PM7): the “respiration area under curve” value is 3890 (active).

As to `CSCCC(N)C(=O)NC(CCCN=C(N)N)C(=O)O` (stereo not given) (plate: PM7), the “respiration area under curve” value was 13000 (active).

`NC(=O)CC[C@H](NC(=O)[C@@H](N)CCC(N)=O)C(=O)O` (plate: PM6): the “respiration area under curve” value is 4130 (active).

Consider `N[C@@H](CCC(=O)O)C(=O)N[C@@H](Cc1ccc(O)cc1)C(=O)O` (plate: PM6), for which the “respiration area under curve” value was 44.

Consider `CC(C)C[C@H](N)C(=O)N[C@@H](CO)C(=O)O` (plate: PM7), for which the “respiration area under curve” value is 11800 (active).

Consider `CC(C)C[C@H](NC(=O)[C@@H](N)CO)C(=O)O` (plate: PM7), for which the “respiration area under curve” value is 3310 (active).

As for `C[C@@H](O)[C@H](N)C(=O)N[C@@H](Cc1ccccc1)C(=O)O` (plate: PM8), the “respiration area under curve” value is 274.
